In all, about 2,300 compounds went through this assay and about 550 (24%) were called active. How the calls were made is not given here. Not all results are given here. Entries with a potency or affinity are not part of this list.
Assay: Vero E6 cell cytotoxicity, dose response, cytotoxicity control for non-replicating M. tuberculosis project, secondary assay (AID 492998);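 further: 100% = vehicle-treated cells and 0% = background wells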
Conditions: series mostly up to 20 µM; viability: at the top concentration

Structure (SMILES)	viability
C(#CCN1CCOCC1)COCc1ccccc1	110% (inactive)
O=c1cc(C(F)(F)F)[nH]c2c(C(F)(F)F)cccc12	96.8% (inactive)
O=C(Nc1nnc(C2=COCCO2)o1)c1ccc(F)cc1	83.1% (inactive)
O=C(Nc1ncc2c(n1)-c1ccccc1OC2)c1ccc(F)cc1	98.9% (inactive)
CCOC(=O)CNCCC(=O)c1ccc(Br)cc1	92.9% (inactive)
COc1ccc(S(=O)(=O)NCc2ccc3c(c2)cc(C)n3C)cc1	103% (inactive)
NC(N)=Nc1nc(-c2ccccc2)c2ccccc2n1	97% (inactive)
COC(=O)COc1ccc(-c2nn(C)c(=O)c3ccccc23)cc1	90.4% (inactive)
COC(=O)[C@H](CC(C)C)NC(=O)NCCC1=CCCCC1	87.6% (inactive)
O=C(NCc1cccs1)c1cc(-c2ccc(O)cc2)on1	89.1% (inactive)
CC1CCN(CCOCCSc2ccc(Cl)cc2)CC1	88.8% (inactive)
O=C(CCSc1ccccn1)c1ccccc1	87.2% (inactive)
CCOc1ccc(-c2ccc(SCC)nn2)cc1	93.3% (inactive)
Nc1c(C(=O)NC2CCCCC2)nsc1C(=O)OCC(=O)NC1CCCCC1	97% (inactive)
CCC(C)c1ccc(OCCn2ccnc2)cc1 (stereo not drawn)	83.8% (inactive)
O=C(N/N=C/C(Br)=C/c1ccccc1)c1cnccn1	88.9% (inactive)
O=C(N/N=C/C(Br)=C/c1ccccc1)c1ccncc1	105% (inactive)
O=C(Cc1ccccc1)Nc1ccc(C(=O)NCC2COc3ccccc3O2)cc1 (stereo not drawn)	94.7% (inactive)
O=C(NCc1ccc(Cl)cc1)c1n[nH]c([N+](=O)[O-])c1Cl	105% (inactive)
CCOc1ccc(NC(=O)COc2ccc3c(c2)OCO3)cc1	100% (inactive)
Cc1cccc(OCCCCc2c(C)n[nH]c2C)c1	86.5% (inactive)
Cc1ccc(C(=O)NCCOc2cccc(C)c2)cc1	101% (inactive)
CC(C)(C)c1ccccc1OCCOCCN1CCCCCC1	75.2% (inactive)
Cc1cc(OCc2cc(C(=O)N(C)CCc3cnn(C)c3)no2)cc(C)c1Cl	77.5% (inactive)
COc1cccc(COC(=O)c2sc3nc4n(c(=O)c3c2C)CCC4)c1OC	99.9% (inactive)

Structure (SMILES)	viability
CCOc1ccc(OCCSc2ccc(S(=O)(=O)N3CCN(C)CC3)cn2)cc1	91.8% (inactive)
O=C(CCN1CCOCC1)c1ccc(Br)cc1	82.3% (inactive)
Cc1cc(C(=O)N/N=C/C=C/c2ccccc2)c(C)o1	81% (inactive)
Nc1ccc2c(c1)oc1ccccc12	98.2% (inactive)
CCCc1nnc(-c2ccc(OC)cc2)o1	97% (inactive)
Cc1ccc(SCCC(=O)OCC(=O)NCC2CCCCC2)cc1	101% (inactive)
NC(=O)CN1CCN(C2CC(=O)N(CCc3ccccc3)C2=O)CC1 (stereo not drawn)	107% (inactive)
NNC(=O)COc1cccc(Oc2ccccc2)c1	107% (inactive)
CCOC(=O)COc1ccc2c3c(c(=O)oc2c1C)CCC3	92.1% (inactive)
O=Cc1coc2ccc3ccccc3c2c1=O	95.9% (inactive)
O=C(OCc1ccc([N+](=O)[O-])cc1)c1ccc2ccccc2n1	96.5% (inactive)
Cc1cc(C=C2C(=O)N(C)C(=S)N(C)C2=O)c(C)n1-c1cccnc1	113% (inactive)
Cc1ccc2nc(C)c3c(c2c1)SCC3	103% (inactive)
CCCCCCn1c(=O)c(C(=O)Nc2nnc(C)s2)c(O)c2ccccc21	83.8% (inactive)
CCCCn1c(=O)c(C(=O)Nc2nnc(C(C)C)s2)c(O)c2ccccc21	91.5% (inactive)
CCOC(=O)Cc1csc(NC(=O)COc2ccc3c(c2)CCC3)n1	103% (inactive)
O=C(NC(=S)N1CCN(C/C=C/c2ccccc2)CC1)c1ccco1	113% (inactive)
Brc1ccc(-c2ccc(CNCc3ccccn3)o2)cc1	91.8% (inactive)
Cc1ccccc1OCCCCc1c(C)n[nH]c1C	81.3% (inactive)
O=C(COC(=O)CC12CC3CC(CC(C3)C1)C2)Nc1cccnc1Cl	83.2% (inactive)
NC(=O)COc1ccc2cc(-c3ccc(F)cc3)c(=O)oc2c1	86.5% (inactive)
O=C(CCN1CCOCC1)c1ccc(Cl)cc1	82.1% (inactive)
CCOC(=O)C1(CCc2ccccc2)CCN(Cc2ccccn2)CC1	96.7% (inactive)
COc1cc(NC(=O)N2CCOCC2)cc(OC)c1	106% (inactive)
COc1ccc(/C=N/NC(=O)c2ccncc2)cc1CN1CCOCC1	106% (inactive)

Structure (SMILES)	viability
COc1ccc(C(=O)Oc2cccc3cccnc23)cc1S(=O)(=O)N1CCOCC1	91% (inactive)
Oc1ccc(F)c2cccnc12	98% (inactive)
O=C(COc1c(Br)cc(Br)c2cccnc12)N1CCCCC1	93.4% (inactive)
COc1ccc2cc(C(=O)C3CCCN(Cc4ccccn4)C3)ccc2c1 (stereo not drawn)	88.9% (inactive)
Cc1ccc(NC(=O)CO/N=C/c2ccccc2C)c(C)c1	100% (inactive)
COC(=O)CCSCc1cn2cc(Cl)ccc2n1	109% (inactive)
COc1ccc(-c2nc3ccc(C)cc3c(=O)o2)cc1OC	109% (inactive)
CCOC(=O)Cn1c(-c2ccccc2)ccc(C#N)c1=O	97.8% (inactive)
COc1ccc(OC(=O)C(C)N2C(=O)c3ccccc3C2=O)cc1 (stereo not drawn)	104% (inactive)
O=C(Cc1ccc(Cl)cc1)OCC(=O)c1ccc[nH]1	109% (inactive)
O=C(COC(=O)CC1CCCC1)Nc1ccc(Cl)cn1	108% (inactive)
NC(=O)COC(=O)c1sc2ccccc2c1Cl	90.3% (inactive)
CCOC(=O)c1c(C)n(C)c2ccc(OC(C)C(=O)OC)cc12 (stereo not drawn)	98.4% (inactive)
Cc1cc(C(=O)COc2cccc3cccnc23)c(C)n1C	87.9% (inactive)
CCOC(=O)COc1ccc(C2CC(C)=NN2c2ccccc2)cc1 (stereo not drawn)	102% (inactive)
Cc1ccccc1Cn1cc(NC(=O)c2noc(C(C)C)c2[N+](=O)[O-])cn1	112% (inactive)
CCOC(=O)CCCNC(=O)COC(=O)c1cc(Br)c(Br)s1	107% (inactive)
Cc1nnc(C)n1/N=C/c1cc(Br)cc(Br)c1O	105% (inactive)
O=C(N/N=C\c1ccco1)c1cncc(Br)c1	97.2% (inactive)
COC(=O)C1=C(C(=O)OC)C(c2cc(Cl)ccc2O)c2sc(=O)[nH]c2S1 (stereo not drawn)	92.5% (inactive)
CSCCC(=O)N1CCCC(CNC(=O)c2ccc(-c3ccccc3)cc2)C1 (stereo not drawn)	97.5% (inactive)
CCOc1ccc(-c2ccc(C=O)o2)c([N+](=O)[O-])c1	98.1% (inactive)
O=[N+]([O-])c1ccc(Nc2ccccc2)c2nonc12	103% (inactive)
O=[N+]([O-])c1cncc([N+](=O)[O-])c1Nc1ccccc1Cl	88.5% (inactive)
CCCCc1ccc(NS(=O)(=O)c2c(C)n(C)c(=O)n(C)c2=O)cc1	89.4% (inactive)

Structure (SMILES)	viability
CCOc1ccc(OCC(=O)OCc2cc(=O)n3cc(Br)ccc3n2)cc1	100% (inactive)
O=C(N/N=C/c1cccs1)c1cncc(Br)c1	101% (inactive)
O=C(N/N=C\C=C\c1ccco1)c1cncc(Br)c1	97.4% (inactive)
COC(=O)C1CC(=O)N(c2ccc(OCc3ccccc3Cl)cc2)C1 (stereo not drawn)	106% (inactive)
COc1cccc(OCC(=O)NNC(=O)C(=O)Nc2cccc(C)c2)c1	90.2% (inactive)
CC(C)=CCN1CCN(CCC2=C(C)CCCC2(C)C)CC1CCO (stereo not drawn)	88.3% (inactive)
CN1C(=O)CC(Sc2ccccc2C(=O)O)C1=O (stereo not drawn)	105% (inactive)
Cc1ccc(N/N=C2\CS(=O)(=O)N(C)c3ccsc32)cc1	91.9% (inactive)
CCCOc1ccc(-c2nc(C#N)c(NCCCn3ccnc3)o2)cc1	77.3% (inactive)
COc1ccc(C(=O)OCn2nnc3ccccc3c2=O)cc1[N+](=O)[O-]	107% (inactive)
CC(C)CN(Cc1c(O)ccc2ccccc12)CC(C)C	98.1% (inactive)
O=C(CNC(=O)c1ccco1)OCc1ccc(C(=O)Oc2ccccc2)cc1	95.4% (inactive)
Oc1ccc(Cl)cc1CNCc1ccc(F)cc1	97.2% (inactive)
O=[N+]([O-])c1ccc(CNc2cccc(Cl)c2)s1	96.4% (inactive)
CCC(C)[C@H]1CN=C(N)N1CCc1cccc2ccccc12 (stereo partly drawn)	104% (inactive)
COc1ccc(C(=O)OCn2nnc3ccccc3c2=O)cc1	93.6% (inactive)
CC(C)N=C1SC(CC(=O)Nc2ccccc2)C(=O)N1C(C)C (stereo not drawn)	94.4% (inactive)
Cc1cccc(CC(=O)NCC2CCCCC2)c1	89.9% (inactive)
CCCN1C(=O)SC(CC(=O)Nc2ccccc2)C1=O (stereo not drawn)	99.3% (inactive)
COC(=O)COc1ccc(S(=O)(=O)N2CCCCCC2)cc1	80.5% (inactive)
O=C(NCC1CCN(c2ccc(S(=O)(=O)N3CCOCC3)cc2)CC1)c1ccc(Cl)cc1	88% (inactive)
N#Cc1ccc(-c2ccc(OCC(=O)Nc3cccnc3)cc2)cc1	72.8% (inactive)
O=C(CN1CCN(c2ccccc2O)CC1)Nc1ccc2c(c1)CCC2	107% (inactive)
O=S(=O)(Nc1nccs1)c1ccc(NCc2cc(Br)cc(Br)c2O)cc1	88.4% (inactive)
COc1ccc(C2=NOC(COC(=O)c3ccc4ccccc4n3)C2)cc1 (stereo not drawn)	95.9% (inactive)

Structure (SMILES)	viability
COc1ccc(C(=O)COC(=O)CCC(=O)c2cccs2)cc1	105% (inactive)
O=C(O)COc1ccc2occ(C(=O)c3ccccc3)c2c1	96.2% (inactive)
O=C(OCC#CCSc1nnc(-c2ccncc2)o1)c1cccs1	103% (inactive)
O=C(COC(=O)c1ccc([N+](=O)[O-])s1)Nc1ccc(Cl)cn1	92.2% (inactive)
Cc1cc(C)c(OCC(=O)Nc2nnc(-c3ccco3)o2)c(C)c1	100% (inactive)
O=C(c1ccc(Cl)cc1)c1nnc(-c2ccncc2)o1	92.7% (inactive)
O=C(Nc1nnc(-c2ccco2)o1)c1ccc(Cl)s1	72.1% (inactive)
CCOC(=O)c1c(C)[nH]c(C)c1C(=O)COC(=O)c1ccc([N+](=O)[O-])s1	79.9% (inactive)
CCN1CCN(C(=O)CN(Cc2ccccc2)S(C)(=O)=O)CC1	103% (inactive)
Clc1ccc(SCCOCCN2CCc3ccccc3C2)cc1	89.1% (inactive)
O=c1oc2ccccc2c2c1nnn2CCO	94.4% (inactive)
CCC(C)c1ccc(O)c(/C=N/O)c1 (stereo not drawn)	99.8% (inactive)
COc1ccc2c3c(cccc13)OCC2=O	94.7% (inactive)
COc1ccc(NC(=O)c2ccc(COCC(F)(F)C(F)F)cc2)cc1	95.8% (inactive)
O=C(NCCC1CCCC1)c1cccs1	96.5% (inactive)
O=C1CC(N2CCN(Cc3ccccc3)CC2)C(=O)N1CCc1ccccc1 (stereo not drawn)	93.1% (inactive)
O=C(N/N=C/c1cccc2cccnc12)c1ccccc1O	78.1% (inactive)
NC(=O)N/N=C\c1cc(Br)ccc1O	92.7% (inactive)
COCCNC(=O)CC(=O)N/N=C/c1cccc(C(=O)OC)c1	97.4% (inactive)
CCCOc1ccc(CCC(=O)N/N=C/c2ccc([N+](=O)[O-])o2)cc1	70.6% (inactive)
COC(=O)COc1ccc2c(-c3ccc(OC)cc3)cc(=O)oc2c1	104% (inactive)
Cc1cccc(C)c1N1C(=O)CC(N2CCSCC2)C1=O (stereo not drawn)	98.7% (inactive)
Cc1ccc(C(=O)OCC(=O)N2CCCCCC2)c(O)c1	109% (inactive)

— PubChem BioAssay AID492998 (Southern Research Specialized Biocontainment Screening …, 2010)
